The source of these data is ChEMBL document CHEMBL4513149, “CO-ADD screening of MMV (CH) - MMV compounds” (2021).

For experiment [1], the system named is Staphylococcus aureus. The following applies: Concentration 20 uM; ASSAY_TEST Inhibition of Bacterial Growth; detection method Absorption (OD600); MEDIA CAMHB; plate type 384well; NBS; CORNING #3640; time 18 hr.
Experiment [2] has as its system Escherichia coli. The conditions noted are these: Concentration 20 uM; ASSAY_TEST Inhibition of Bacterial Growth; detection method Absorption (OD600); MEDIA CAMHB; plate type 384well; NBS; CORNING #3640; time 18 hr.

Potency and affinity values are given separately.

As to `Nc1c2c(nc3sc4c(c13)CCCC4)CCCC2`, the values for the Inhibition in experiment [1] and in experiment [2] were 6.99% and -4.01%, respectively.
For the compound `Cc1cc(C2=NOC(c3cc(Cl)c(F)c(Cl)c3)(C(F)(F)F)C2)ccc1C(=O)NCc1ccc2c(c1)C(C)(C)OB2O` (stereo not given), the Inhibition in experiment [1] is 14.07%; in experiment [2] it was 6.28%.
The matching figures for `CO[C@@H]1CN(c2ccc(C#CC3(O)CN4CCC3CC4)c(Cc3ccccc3)n2)C[C@H]1O` (stereo not given in full): -11.47% and -3.76%.
Taken in the same sequence, the figures for `Cc1cccc(C(=O)Nc2ccnc(N(C)C3CCN(CC(C)C)CC3)c2)c1` were 17.27% and 7.9%.
The matching figures for `Cc1nn(C)c(C)c1NS(=O)(=O)c1c(Cl)cc(-c2ccnc(N3CCNCC3)c2)cc1Cl`: 12.75% and 5.87%.
As for `CO[C@@H](C(=O)N1Cc2[nH]nc(NC(=O)c3ccc(N4CCN(C)CC4)cc3)c2C1)c1ccccc1` [DANUSERTIB], the results for the Inhibition in experiment [1] and in experiment [2] were 12.13% and 1.94%, respectively.
The matching figures for `Cc1nn(Cc2ccccc2)c(Cl)c1C(=O)NC1CCCCCC1`: 11.91% and 1.54%.
On to `CC(=O)Oc1ccccc1C(=O)Nc1ncc([N+](=O)[O-])s1` [NITAZOXANIDE], for which the figures for the Inhibition in experiment [1] and in experiment [2] were 50.75% and -2.79%, respectively.
Taken in the same sequence, the figures for `CNCCC(Oc1ccc(C(F)(F)F)cc1)c1ccccc1` (stereo not given) [FLUOXETINE] were 7.53% and 3%.
The matching figures for `CC1(C)OB(O)c2ccc(C3=NOC(c4cc(Cl)c(F)c(Cl)c4)(C(F)(F)F)C3)cc21` (stereo not given): 15.02% and 11.05%.

For orientation: Inhibition means the change of the read-out against control, counted positive when it falls.
